An excerpt weighted towards active compounds, which were near 19% of everything screened.
DT40 TDP1 CPT: growth inhibition of DT40 Tdp1-/-;hTDP1 cells with camptothecin (screen for TDP1 inhibitors). chicken DT40 Tdp1-/-;hTDP1 cells + 20 nM CPT, ATP luminescence, 48 h. Potency, µM (series often up to 46.2 µM), for the others: top-dose activity change, negative = growth inhibition, usual class: inhibitors. hit rate 12% among 420,000; also: potency is read from the fitted curve at half-maximal effect; nearly all actives have a fitted effect of over 55% in size
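Chicken DT40 Tdp1-/- cells complemented with human TDP1, 400 cells/well, exposed to compounds plus 20 nM camptothecin for at least 48 h at 37 C; viability read as ATP content by CellTiter-Glo luminescence.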
HT1080 IDH1KD tx: HT-1080 IDH1 knockdown cell toxicity (counter line); HT-1080 IDH1 knockdown viability, ATP luminescence, 48 h; Potency, µM (top dose mostly 46.1 µM), for the others: top-dose activity, negative = toxicity, most hits filed as cytotoxic; hit rate 2% among 360,000; AID 686971;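 also: potency is read from the fitted curve at half-maximal effect; 0% = DMSO wells and -100% = cell-free medium wells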
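In this qHTS, HT-1080 cells depleted of IDH1 are exposed for 48 h at 37 °C to compound titrations. Toxicity is scored from CellTiter-Glo luminescence, with DMSO as full viability and medium alone as none.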
DT40 TDP1 no CPT: qHTS for Inhibitors of human tyrosyl-DNA phosphodiesterase 1 (TDP1): qHTS in cells in absence of CPT. DT40 Tdp1-/- hTDP1 cells, no CPT, ATP luminescence, 48 h. hit rate 15% among 420,000. Potency, µM (top dose mostly 46.2 µM), for the others: at the top dose activity change, negative = growth inhibition, usual class: inhibitors. AID 686978, 2013; also: potency is read from the fitted curve at half-maximal effect; nearly all actives have a fitted effect of over 55% in size
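Chicken DT40 Tdp1-/- cells stably complemented with human TDP1 were seeded at 400 cells/well with DMSO in place of 20 nM camptothecin. After compound pinning, cells grew at least 48 hr at 37 °C; viability read by CellTiter-Glo luminescence.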
HT1080-NT tox: kills 2HG-producing HT-1080-NT fibrosarcoma cells. HT-1080-NT fibrosarcoma viability, CellTiter-Glo ATP luminescence, 48 h. Potency, µM (highest dose often 46.1 µM), for inactives: at the highest dose activity, negative = less viability, hits mostly cytotoxic. hit rate 1.6% among 360,000. AID 686970;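 also: NT is the 2HG producing partner of a matched IDH1 knockdown line; potency is read from the fitted curve at half-maximal effect; 0% = DMSO-treated cells and -100% = media-only wells without cells; nearly all actives have a fitted effect of over 55% in size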
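A 48-hour cytotoxicity screen used HT-1080-NT cells plated 2 hours before compound delivery. ATP-based CellTiter-Glo luminescence measured viability, normalized to DMSO and no-cell controls.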
ELG1 DNA repair: inhibitors of ELG1-dependent DNA repair in HEK293T cells. HEK293T ELG1-luciferase reporter, luminescence, 16 h; DNA damage induced by 5-fluorouridine. Potency, µM (highest dose often 46.1 µM), for the others: at the top dose activity change, negative = inhibition, actives largely listed as inhibitors. hit rate 2.3% among 330,000. AID 504467; also: potency is read from the fitted curve at half-maximal effect; nearly all actives have a fitted effect of over 55% in size
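DMSO vehicle served as the neutral condition. Each well held 2,000 cells given 5-fluorouridine plus compound; after 16 hr at 37 °C/5% CO2, ONE-Glo was added and luciferase measured 30 min later.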
IL-1B inflam inh: blocks inflammasome-driven IL-1 beta release | hit rate 4.7% among 360,000 | THP-1 LPS/ATP IL-1B secretion, AlphaLISA, 16 h; active compounds read low | activity change, % at 57.5 µM; in the data active = activity change below about -50%; inconclusive = mostly about -30% to -49%
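THP-1 cells pretreated 1 hr with compounds (up to 57.5 uM final), then stimulated with LPS (250 ng/mL final) plus ATP (1.25 mM final); secreted IL-1B measured by AlphaLISA after 16 hr, decreased signal indicating inhibition.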
Starred values were filed as active, the others as inactive; i = inactive; ? = inconclusive; / = no result given; [ ] = remark or other dose. Unless noted, calls follow the shape of the dose curve; as a rule, active = well fitted curve in the direction sought with a large enough effect; inconclusive = small, poorly fitted or top-dose-only effect, or another doubt; inactive = no such curve, though single readings can be large; an effect the other way counts as inactive or inconclusive. Unless noted, % is scaled to controls: 0 for no effect and ±100 for the full control effect.

SMILES	DT40 TDP1 CPT	HT1080 IDH1KD tx	DT40 TDP1 no CPT	HT1080-NT tox	ELG1 DNA repair	IL-1B inflam inh
CC(=O)Nc1cc(C(=O)NCc2ccc(C)cc2)ccc1Sc1ccc(C)cc1	16µM*	/	23µM*	/	/	/
COc1ccccc1NC(=O)Nc1nc(CC(=O)NCc2ccc(F)cc2)cs1	9.2µM*	-15%	16µM*	-8%	?	-12
COC(=O)C1=C(Nc2ccc(C)cc2)C=C(C)C(C(=O)OC)C1c1ccc(OC)cc1 (centres undefined)	16µM*	?	26µM*	?	-1%	-5
CCN1C(=O)[C@@H]2[C@@H](c3ccc(-c4ccc(C(C)=O)cc4)c(OC)c3)N3CCCC[C@@]3(C(=O)OC)[C@@H]2C1=O	?	6%	15µM*	7%	?	-4
Cc1cccc(NC(=O)/C=C/c2ccc(Cl)cc2)n1	?	?	18µM*	-15%	?	-3
CC1CCc2sc3ncnc(N4CCN(C)CC4)c3c2C1 (centres undefined)	?	-17%	?	-21%	-24%	-14
CC(C)C[C@H](NC(=O)c1nc[nH]c1C(=O)NC(c1ccccc1)c1ccccc1)C(=O)OC(C)(C)C	4.1µM*	21µM*	18µM*	26µM*	?	-69*
Clc1ccc2nc(-c3ccccc3)c(Cc3ccsc3)n2c1	-5%	6%	?	-6%	/	65
O=C(c1cccc(F)c1)N1CCC2(CCCN(c3ccc(-c4ccccc4)cc3)C2)CC1	0%	/	?	/	/	/
CC(C)OC(=O)N(C)C[C@H]1OCc2cnnn2CCCC(=O)N([C@H](C)CO)C[C@H]1C	-15%	5%	2%	9%	/	-12
COc1cc2c(cc1NC(=O)CSc1nccn1C)oc1ccccc12	?	-10%	18µM*	1%	5%	-20
Nc1[nH]c(C(=O)c2ccccc2)c(-c2ccc(Cl)cc2Cl)c1C(=O)c1ccc(Cl)c(Cl)c1	18µM*	0%	?	2%	/	?
COc1ccccc1C(CNC(=O)CN1C(=O)NC(C)(c2ccc3ccccc3c2)C1=O)N1CCCC1 (centres undefined)	?	3%	?	-4%	/	-18
COc1cccc(C(=O)N2CCCCC2CCN2CCCCC2)c1 (centres undefined)	-22%	/	-16%	/	/	/
CCOC(=O)C1(Cc2cccc(F)c2)CCN(Cc2ccc(COC)o2)CC1	23µM*	13%	21µM*	0%	23µM*	0
COC(=O)C[C@@H]1C=C[C@H](NC(=O)Nc2cc(F)ccc2F)[C@@H](CO)O1	-9%	0%	-12%	-2%	/	12
COc1ccc(N(C(=O)Cn2nnc(-c3ccc(F)cc3)n2)C(C)C(=O)NC2CCCC2)cc1 (centres undefined)	?	-7%	?	-8%	?	-21
Cc1sc2nc(SCC(=O)OC(C)C)n(C)c(=O)c2c1C	-27%	8%	23µM*	15%	?	-11
CC(C)CC(CO)N1CCN(C(=O)c2ccc(C(C)(C)C)cc2)CCC1=O (centres undefined)	?	9%	?	12%	?	14
CCOC(=O)Cc1c(C)nc2c(-c3ccccc3)c(-c3ccccc3)[nH]n2c1=O	?	?	16µM*	?	0%	18
CC(C)CCN1CCN(C2CCN(c3ccc4c(c3)OCO4)CC2)CC1CCO (centres undefined)	9%	-5%	-24%	-28%	7%	10
COc1ccc2c(c1)C(=O)N(c1ccccc1)C(=O)C2	-27%	7%	-9%	4%	?	30
CCc1nnc(NC(=O)CCC(=O)N2CCC(Cc3ccccc3)CC2)s1	?	-5%	?	-1%	8%	6
CCOC(=O)Cc1csc(NC(=O)c2c(O)c3c(n(CC(C)C)c2=O)CCCC3)n1	21µM*	11%	?	?	?	-1
CCCCSc1nnc(-c2ccc(C)cc2)c2ccccc12	21µM*	0%	18µM*	0%	-18%	6
SMILES	DT40 TDP1 CPT	HT1080 IDH1KD tx	DT40 TDP1 no CPT	HT1080-NT tox	ELG1 DNA repair	IL-1B inflam inh
CC(/C=N/NC(=O)CSc1nc(C)cc(C)n1)=C\c1ccccc1	?	-1%	?	1%	-19%	-3
CC(C)c1ccc(OCC(=O)NNC(=S)NC(=O)c2cccs2)c(Br)c1	18µM*	10%	23µM*	6%	2%	i
CCC(C)(C(=O)NC1CCCC1)N(Cc1ccco1)C(=O)c1ccc2c(c1)OCO2 (centres undefined)	9.2µM*	-7%	7.3µM*	-2%	-7%	-4
CCc1cccc(NC(=O)c2sc3nc[nH]c(=O)c3c2C)c1	?	/	21µM*	/	/	/
COC(=O)C1=C(C)N(Cc2ccccc2)C(=NCCCCO)N[C@H]1c1cccc(C(F)(F)F)c1	23µM*	-1%	?	-18%	?	?
Fc1ccc2nc(Nc3nc4c(F)cc(F)cc4s3)sc2c1	16µM*	-7%	15µM*	-7%	?	-61*
CC(C)(Oc1ccc(Cl)cc1)C(=O)NCC(c1ccco1)N1CCCCC1 (centres undefined)	21µM*	1%	18µM*	1%	-13%	?
Cc1ccccc1-c1nc(SCC(=O)NCc2ccco2)c2c(=O)n(C)c(=O)n(C)c2n1	-24%	/	7%	/	/	/
CCc1nnc2c(NCc3cccc(OC)c3)nc3ccccc3n12	-26%	/	?	/	/	/
Clc1ccc(-c2nnc(SCc3nc4ccccc4[nH]3)o2)c(Cl)c1	?	-13%	9.2µM*	-9%	-24%	-1
COc1ccc(NC(=O)C[C@H]2C(=O)N(Cc3cccnc3)C[C@@H]2Cc2ccccc2)cc1	-18%	1%	-22%	-1%	/	-10
Cc1ccc(N(CC(=O)NCC2CCCO2)C(=O)CCC(=O)Nc2nccs2)cc1 (centres undefined)	6%	-1%	1%	8%	11%	12
Cc1cccc(CNc2ccnc(-c3ccccc3C(F)(F)F)n2)c1	18µM*	/	?	/	/	/
O=C(Oc1nsnc1N1CCOCC1)N(c1ccccc1)c1ccccc1	6%	-3%	-16%	6%	21%	-16
Cn1c(=O)[nH]c2cc(-c3noc(-c4ccc(F)cc4)n3)ccc21	5%	/	5%	/	/	/
O=C(NCC1CCN(Cc2cccc(Cl)c2)CC1)Nc1ccc(Cl)cc1	?	?	?	?	-4%	-61*
O=C(Nc1ccn(CCCN2CCN(c3ccccn3)CC2)c(=O)n1)OCc1ccccc1	?	0%	?	-2%	/	31
O=C(N/N=C/c1ccccc1F)NC12CC3CC(CC(C3)C1)C2	?	1%	-17%	7%	?	7
Cc1ccc(-n2c(-c3ccc(Cl)cc3)c[n+]3c2CCC3)cc1	3.3µM*	?	3.3µM*	?	2.9µM*	0
COc1ccc(CCC(=O)NCc2cccc(C(F)(F)F)c2)cc1	-5%	-4%	-4%	1%	0%	0
O=c1ccc(-c2ccccc2)nn1Cc1ccc(F)cc1Cl	?	?	?	-19%	-5%	?
O=C(NN=Cc1cc([N+](=O)[O-])ccc1O)c1cccc2ccccc12	7.3µM*	6.5µM*	7.3µM*	?	/	65
